Results filed as inconclusive are left out. Entries that show only a call come without a potency. Activity calls are given as the source filed them. Calls come from the whole dose curve; as a rule, active = well fitted curve in the direction sought with a large enough effect; inconclusive = small, poorly fitted or top-dose-only effect, or effect the other way, or another doubt; inactive = no such curve, though single readings can be large or run the other way.
target: Pyruvate kinase PKLR (Homo sapiens) (UniProt P30613); test: Secondary LDH Assay for Activators of Human Reticulocyte Pyruvate Kinase: for Probe SAR; settings: purified hPK-R, LDH-coupled NADH fluorescence kinetic; series mostly up to 58.4 µM
Text: NIH Chemical Genomics Center [NCGC] Wael M. Rabeh, Lyudmila Nedyalkova and Hee-Wan Park [Structural Genomics Consortium, 100 College St. Toronto, Ontario, Canada] NCGC Assay Overview: Human pyruvate kinase reticulocyte (hPK-R) enzyme was supplied as a highly purified (>95% pure) preparation from Structural Genomics Consortium in Toronto (Ontario, Canada) and a secondary assay was used to evaluate compounds. This assay couples the formation of pyruvate from hPK-R using lactate dehydrogenase (LDH) and NADH. The depletion of NADH is followed in a fluorescent-based kinetic assay that follows the formation of pyruvate to lactate, as catalyzed LDH. Pyruvate kinase substrates, PEP and ADP, were present in the assay at 0.1 mM and 4 mM respectively. In this kinetic assay initial rates were determined by following the fluorescence of NADH depletion.
NCGC Assay Protocol Summary: Three uL of substrate mix (final concentration, 50 mM Tris-Cl pH 8.0, 200 mM KCl, 15 mM MgCl2, 0.1 mM PEP, 4.0 mM ADP, and 0.2 mM NADH) was dispensed into black-solid 1536 well plates. 23 nL of compounds were delivered by a pin tool and 1 uL of enzyme mix (final concentrations, 10 nM hPK-R and 1 uM of LDH) was added. Plates were immediately placed in ViewLux (Perkin Elmer) and NADH fluorescence was determined at 30 second exposure intervals for between 3 and 6 minutes. Data were normalized to the uninhibited and EC100 activation using known activators such as fructose-bis-phosphate.

Pyruvate kinase PKLR (Homo sapiens), sequence (P30613 whole entry, looked up): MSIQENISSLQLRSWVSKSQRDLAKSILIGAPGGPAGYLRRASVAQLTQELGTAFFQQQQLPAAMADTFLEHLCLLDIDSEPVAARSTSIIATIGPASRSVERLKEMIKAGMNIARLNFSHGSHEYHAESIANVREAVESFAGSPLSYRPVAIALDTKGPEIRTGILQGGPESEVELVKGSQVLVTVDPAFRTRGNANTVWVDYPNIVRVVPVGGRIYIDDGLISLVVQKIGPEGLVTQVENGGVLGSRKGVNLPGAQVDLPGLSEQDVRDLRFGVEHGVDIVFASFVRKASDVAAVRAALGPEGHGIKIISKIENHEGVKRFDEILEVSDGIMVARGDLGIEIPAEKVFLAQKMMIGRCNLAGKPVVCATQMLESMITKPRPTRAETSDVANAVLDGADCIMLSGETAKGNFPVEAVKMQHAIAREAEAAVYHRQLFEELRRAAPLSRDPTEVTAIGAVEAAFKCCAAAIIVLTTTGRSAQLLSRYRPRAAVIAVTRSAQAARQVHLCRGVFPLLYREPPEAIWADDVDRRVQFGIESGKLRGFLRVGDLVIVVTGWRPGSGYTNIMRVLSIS

SMILES | Potency
O=C1CCc2cc(S(=O)(=O)Nc3ccc4c(c3)OCCO4)ccc2N1 | inactive
Cc1ccc2nc(-c3cccs3)c(Nc3ccccc3)n2c1 | inactive
COc1ccc(Nc2c(-c3ccc(C)o3)nc3ccccn23)cc1 | inactive
O=C1c2ccccc2C(=O)N1c1nccs1 | inactive
Cc1ccc(NS(=O)(=O)c2cc3c(cc2Cl)NC(=O)C3)cc1C | inactive
Cc1ccc(NS(=O)(=O)c2ccc3c(c2)N(C)CCO3)cc1C | inactive
O=C1c2ccccc2C(=O)N1Cc1ccccc1 | inactive
Cc1ccc(N2C(=O)c3ccccc3C2=O)c(C)c1 | inactive
Cc1cc(C)n2c(Nc3ccccc3)c(-c3ccc(C)o3)nc2n1 | inactive
Cc1cc2c(s1)c1cnn(Cc3ccccc3F)c(=O)c1n2C | inactive
Cc1ccc(OC2=NS(=O)(=O)c3ccccc32)cc1 | inactive
O=C1c2ccccc2C(=O)N1Cc1ccncc1 | inactive
Cc1ccc(NS(=O)(=O)c2cc3c(cc2-c2cn[nH]c2)NC(=O)CO3)cc1C | inactive
O=C1CCc2cc(S(=O)(=O)Nc3cccnc3)ccc2N1 | inactive
COc1cc(N2C(=O)c3ccccc3C2=O)c2ncccc2c1 | inactive
O=C1CCc2cc(S(=O)(=O)Nc3ccccc3F)ccc2N1 | inactive
O=C1c2ccccc2C(=O)N1c1cccc2ccncc12 | inactive
Cc1ccc(NS(=O)(=O)c2ccc3c(c2)CCCC(=O)N3)cc1C | inactive
COc1ccc(N2C(=O)c3ccccc3C2=O)cc1 | inactive
O=C1c2ccccc2C(=O)N1c1ncccc1O | inactive

SMILES | Potency
CC(=O)N1CCc2cc(S(=O)(=O)Nc3ccc(C)c(C)c3)ccc21 | inactive
O=S1(=O)N=C(Oc2ccccc2Cl)c2ccccc21 | inactive
Cc1ccc(NS(=O)(=O)c2cc3c(cc2/C=C/c2ccccc2)NC(=O)CO3)cc1C | inactive
CN(C)c1cccc(S(=O)(=O)N2CCN(S(=O)(=O)c3ccc4c(c3)OCCO4)CC2)c1 | inactive
CSc1cc2c(s1)c1cnn(Cc3cccc(N)c3)c(=O)c1n2C | inactive
CNc1cccc(S(=O)(=O)N2CCN(S(=O)(=O)c3ccc4c(c3)OCCO4)CC2)c1 | inactive
CC(=O)Nc1cccc(S(=O)(=O)Nc2ccc(C)c(C)c2)c1 | inactive
Cc1ccc(NS(=O)(=O)c2cc3c(cc2F)NC(=O)CC3)cc1C | inactive
O=C1CCc2cc(S(=O)(=O)Nc3ccc(Cl)cc3)ccc2N1 | inactive
COc1cccc(Cn2ncc3c4sc(SC)cc4n(C)c3c2=O)c1 | inactive
Cc1ccc(NS(=O)(=O)c2cc3c(cc2C)NC(=O)CO3)cc1C | inactive
CNc1cc2c(cc1S(=O)(=O)Nc1ccc(C)c(C)c1)CCC(=O)N2 | inactive
Cc1ccc(NC(=O)c2ccc3c(c2)CCC(=O)N3)cc1C | inactive
COc1ccccc1OC1=NS(=O)(=O)c2ccccc21 | inactive
Cc1ccc(NS(=O)(=O)c2ccc3c(c2)CCC(=O)N3)cc1C | inactive
Cc1ccc(NS(=O)(=O)c2ccc3c(c2)NC(=O)CO3)cc1C | inactive
Cc1ccc(NS(=O)(=O)c2ccc(-c3ccccc3)cc2)cc1C | inactive
O=S1(=O)N=C(Oc2ccccc2)c2ccccc21 | inactive
Cc1ccc(NS(=O)(=O)c2cccc(C(=O)O)c2)cc1C | inactive
O=C1c2ccccc2C(=O)N1c1cccc(O)c1 | inactive

Reference: PubChem BioAssay AID2562 (National Center for Advancing Translational Sciences (NCATS), 2010)
